# Sampled rows, rich in hits. Any-hit rate of the full collection: about 2.8%.
# Pol beta inh – blocks human DNA polymerase beta activity; P06746; Pol beta primer extension/strand displacement, fluorescence kinetic; Potency, µM (series often up to 114 µM), without a hit: at the top dose activity change, negative = inhibition, hits mostly inhibitors; 340,000 compounds, 1.3% hits; also: potency is read from the fitted curve at half-maximal effect; % is scaled to controls: 0 for no effect and ±100 for the full control effect
#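 Pol beta (10 nM) was preincubated with compound for 15 min at room temperature. The reaction was then started with 50 nM substrate and read immediately and after a further 10 min at room temperature.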
# PI4K2A block – PI4K2A (human) kinase inhibition; Q9BTU6; purified PI4K2A, ADP-Glo luminescence, 1 h; stronger effect = lower value; activity change, negative = inhibition, % at 76.9 µM; 420,000 compounds, 0.13% hits; AID 1346378; in the data active = activity change below about -50%; inconclusive = mostly about -30% to -49%;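 also: -100% = wells without enzyme as full effect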
#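 PI4K2A activity was measured by ADP-Glo luminescence: enzyme (4 ug/mL stock) and phosphatidylinositol (1.2 mM stock) in Tris pH 7.5/MgCl2/EGTA/Triton X-100 buffer were reacted with ATP (300 microM stock) for one hour at ambient temperature.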
# PI5P4Ka inh – PI5P4K alpha (human) kinase inhibition; P48426; PI5P4Kalpha enzyme, ADP-Glo luminescence, 60 min; stronger effect = lower value; max response, %; 330,000 compounds, 1.2% hits; AID 652105; active = max response of -50% or lower; inconclusive = between -30% and -50%; inactive = -30% or higher; also: value at the top dose of about 77 µM; % is scaled to controls: 0 for no effect and ±100 for the full control effect
#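 Reactions run in 0.038 M HEPES pH 7.4, 0.28 mM EGTA, 0.1% CHAPS and 5% DMSO, with PI5P4Kalpha, substrate, compound and 5 microM ATP final, one hour at room temperature. Readout is ADP-Glo luminescence.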
# POLI inh – inhibitors of human DNA polymerase iota. Q9UNA4. Pol iota fluorescent replication assay, 10 min. Potency, µM (series often up to 115 µM), without a hit: top-dose activity, negative = inhibition, hits mostly inhibitors. 390,000 compounds, 1% hits. AID 588590; also: potency is read from the fitted curve at half-maximal effect
#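 Pol iota at 10 nM preincubated 15 min with compounds at room temperature; reaction started with fluorescent substrate, 50 nM final. Fluorescence read kinetically at 0 and 10 min; buffer-only wells as negative control.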
# POLK inh – inhibitors of human DNA polymerase kappa; Q9UBT6; purified Pol kappa, fluorescent DNA synthesis assay, 10 min; Potency, µM (highest dose often 107 µM), for inactives: at the top dose activity, negative = inhibition, usual class: inhibitors; 400,000 compounds, 0.53% hits; also: potency is read from the fitted curve at half-maximal effect; % is scaled to controls: 0 for no effect and ±100 for the full control effect
#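 Kinetic fluorescence readout at 0 and 10 min followed reaction start with substrate at 50 nM final. Beforehand, enzyme (10 nM Pol kappa) stood 15 min with compound at room temperature; buffer-only wells were negative controls.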
# POLH inh – blocks human DNA polymerase eta activity; Q9Y253; recombinant Pol eta, fluorescent DNA replication assay; Potency, µM (top dose mostly 114 µM), without a hit: top-dose activity change, negative = inhibition, actives largely listed as inhibitors; 390,000 compounds, 1.2% hits; also: potency is read from the fitted curve at half-maximal effect; % is scaled to controls: 0 for no effect and ±100 for the full control effect
# Target sequence (Q9Y253 whole entry, looked up): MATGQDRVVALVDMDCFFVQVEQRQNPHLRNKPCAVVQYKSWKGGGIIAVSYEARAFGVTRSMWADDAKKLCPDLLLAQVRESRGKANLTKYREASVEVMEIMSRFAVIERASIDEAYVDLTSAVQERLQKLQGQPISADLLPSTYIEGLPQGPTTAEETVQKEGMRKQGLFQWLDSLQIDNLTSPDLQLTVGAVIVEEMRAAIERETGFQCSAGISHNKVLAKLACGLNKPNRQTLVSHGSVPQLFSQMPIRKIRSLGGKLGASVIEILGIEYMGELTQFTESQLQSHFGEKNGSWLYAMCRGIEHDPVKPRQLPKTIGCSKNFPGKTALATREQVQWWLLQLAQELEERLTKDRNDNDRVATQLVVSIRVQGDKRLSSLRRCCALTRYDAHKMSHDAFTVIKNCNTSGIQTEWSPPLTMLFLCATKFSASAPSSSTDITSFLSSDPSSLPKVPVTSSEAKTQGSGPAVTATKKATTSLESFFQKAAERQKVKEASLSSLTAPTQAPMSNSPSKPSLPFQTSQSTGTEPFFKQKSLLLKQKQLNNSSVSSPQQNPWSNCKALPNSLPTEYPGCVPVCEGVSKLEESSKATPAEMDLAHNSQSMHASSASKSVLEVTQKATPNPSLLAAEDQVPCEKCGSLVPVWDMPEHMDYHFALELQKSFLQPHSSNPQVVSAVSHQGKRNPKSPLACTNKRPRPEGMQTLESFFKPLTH
#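 Fluorescent replication assay: 50 nM final substrate added after a 15 min room-temperature compound preincubation with 10 nM enzyme. Signal taken at 0 min and again at 10 min.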
# * marks the source's active call; other numbers are inactive results; ? = inconclusive; nt = no result shown; ! = not confirmed by another sample; [ ] = remark or other dose. Unless noted, calls follow the shape of the dose curve; as a rule, active = well fitted inhibition curve with a large enough effect; inconclusive = small, poorly fitted or top-dose-only effect, or another doubt; inactive = no such curve, though single readings can be large or run the other way.
SMILES,Pol beta inh,PI4K2A block,PI5P4Ka inh,POLI inh,POLK inh,POLH inh
CC(C)CC(=O)Nc1nc(=S)ss1,2%,2,-53*,?,-6%,1%
COc1ccc(Cn2c(SCc3ccc(C(=O)NCc4ccc(C)cc4)cc3)nc3cccnc32)cc1,13%,-3,nt,79µM*,-36%,-5%
O=C(COC(=O)c1ccccc1OCc1ccccc1Cl)NC1CC1,20µM*,-2,5,13%,-1%,-3%
CCOC(=O)c1cc2c(=O)n3ccccc3nc2n(Cc2ccco2)c1=NC(=O)c1ccc(OC)cc1,33%,-2,-10,22µM*!,?,-16%
O=C1C(Cl)=C(Nc2ccc3cn[nH]c3c2)C(=O)c2ccccc21,?,-7,-87*,?,-25%,50µM*
O=C(CSc1nc(-c2ccccc2)cs1)NC(=O)NCc1ccco1,7%,-5,nt,?,-12%,-3%
CCCNC(=O)N(C)C[C@@H]1Oc2ncc(Br)cc2C(=O)N([C@H](C)CO)C[C@@H]1C,nt,6,0,nt,nt,-5%
O=C1C(=O)N(Cc2ccco2)C(c2cccs2)/C1=C(\O)c1cccc([N+](=O)[O-])c1 (stereo not drawn),-12%,-2,-79*,14%,4%,-11%
Clc1ccc(-c2nnc3sc(-c4ccc(Br)o4)nn23)c(Cl)c1,1%,-5,6,9%,-13%,-3%
COc1cc2nc(Cl)nc(NC3CCN(C)CC3)c2cc1OC,nt,nt,nt,7%,9%,nt
COc1ccc(Cn2cc(CN3CC(N4CCN(C)CC4)CS3(=O)=O)nn2)cc1 (stereo not drawn),nt,-5,1,nt,nt,nt
N#C/C(=C(/O)CN1CCOCC1)c1nc(-c2ccccc2)cs1,0%,0,nt,?,-4%,-1%
COC(=O)c1ccccc1NC1=C/C(=N\S(=O)(=O)c2cccs2)c2ccccc2C1=O,-26%,?,?,1.4µM*,-15%,-13%
N#Cc1c(N)[nH]c(C(=O)c2ccccc2)c1-c1ccccc1Br,nt,-3,-18,nt,nt,nt
COc1cc(OC)c(NC(=O)c2cn(C)c(=O)c3cc(OC)c(OC)cc23)cc1Cl,9%,5,nt,30%,-20%,56µM*
COc1cc(/C=C2/SC(=Nc3ccc(O)cc3)NC2=O)cc(OC)c1O,-22%,-3,-51*,?,-28%,3%
N#C/C(=C\c1c[nH]c2ccccc12)C(=O)c1ccc(O)c(O)c1,3.8µM*,4,nt,7.9µM*,6µM*,1.4µM*
CCn1c(SCC(=O)Nc2oc(-c3ccccc3)c(-c3ccccc3)c2C#N)nnc1-c1ccncc1,0%,-2,8,?,?,71µM*
O=S1(=O)CCO[C@H]2CCCC[C@@H]2N1Cc1ccccc1,nt,nt,nt,41%,-24%,nt
CCNc1cc(N2CCN(C3CCCCC3)CC2)c2noc3c2c1C(=O)c1ccccc1-3,17%,-2,nt,42%,-9%,5%
O=Cc1ccc(O)cc1O,11%,3,-2,22%,-19%,-13%
CC(C)CCn1c(SC(C)C#N)nc2ccccc2c1=O (stereo not drawn),nt,nt,nt,-12%,-15%,nt
O=C(O)COc1ccccc1/C=N/NC(=O)CSc1nc2ccccc2n1Cc1ccccc1Cl,79µM*,-2,-9,?,-5%,-12%
COc1ccc(CNC(=O)C2CCN(c3nnc(-n4c(C)ccc4C)s3)CC2)c(OC)c1,26%,-3,nt,-16%,0%,nt
O=C(N/N=C/c1ccc2c(c1)OCO2)c1cccs1,13%,-7,-2,-7%,-18%,-7%
Cc1ccc(N2C(N)=C(C#N)C(c3cccs3)C3=C2CC(C)(C)CC3=O)cc1 (stereo not drawn),-17%,2,nt,8%,-19%,-14%
O=C(NCc1ccco1)C1CC2CCC1C2 (stereo not drawn),-1%,-11,nt,89µM*,-10%,-18%

# From PubChem BioAssay
